{"source": "the supplement of paper PMC10849652", "note": "Targets with a hit are over-represented here; the source holds about 7,900 in all. About 0.6% of all pairs of compound and target were hits."}
{"compound": "CC1=C(C(CC(=O)N1)C2=CC=C(C=C2)C(F)(F)F)C(=O)NC3=C(C=C4C(=C3)C=NN4)F", "assay": "log2 fold change, soluble protein after heating vs DMSO (PISA); higher = thermal stabilisation; K562 cells, 10 uM, 30 min; active = over 0.2 and 3.5 SD of the protein, either way, in both replicates (recomputed)", "summary_of_the_method": "(§1)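 K562 cells at 2×10^6 cells/mL were given 10 μM compound for 30 min. Aliquots then went through 3 min of heating across 48°C-58°C, were pooled, and were extracted in PBS with 0.5% NP-40 at 4°C, and the supernatant after 21,000xg for 90 min was quantified by TMTpro 16plex LC-MS/MS with channel sums equalised. Thermal stability relative to control samples, from duplicates, is given as log2 fold change.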"}
{"target": "CTU1 (UniProt Q7Z7A3)", "log2 fold change": "0.007 (inactive)"}
{"target": "DNAJC1 (UniProt Q96KC8)", "log2 fold change": "-0.012 (inactive)"}
{"target": "EIF4E isoform 2 (UniProt P06730)", "log2 fold change": "-0.024 (inactive)"}
{"target": "DIP2A (UniProt Q14689)", "log2 fold change": "0.084 (inactive)"}
{"target": "DBN1 isoform 3 (UniProt Q16643)", "sequence (Q16643 whole entry, looked up)": "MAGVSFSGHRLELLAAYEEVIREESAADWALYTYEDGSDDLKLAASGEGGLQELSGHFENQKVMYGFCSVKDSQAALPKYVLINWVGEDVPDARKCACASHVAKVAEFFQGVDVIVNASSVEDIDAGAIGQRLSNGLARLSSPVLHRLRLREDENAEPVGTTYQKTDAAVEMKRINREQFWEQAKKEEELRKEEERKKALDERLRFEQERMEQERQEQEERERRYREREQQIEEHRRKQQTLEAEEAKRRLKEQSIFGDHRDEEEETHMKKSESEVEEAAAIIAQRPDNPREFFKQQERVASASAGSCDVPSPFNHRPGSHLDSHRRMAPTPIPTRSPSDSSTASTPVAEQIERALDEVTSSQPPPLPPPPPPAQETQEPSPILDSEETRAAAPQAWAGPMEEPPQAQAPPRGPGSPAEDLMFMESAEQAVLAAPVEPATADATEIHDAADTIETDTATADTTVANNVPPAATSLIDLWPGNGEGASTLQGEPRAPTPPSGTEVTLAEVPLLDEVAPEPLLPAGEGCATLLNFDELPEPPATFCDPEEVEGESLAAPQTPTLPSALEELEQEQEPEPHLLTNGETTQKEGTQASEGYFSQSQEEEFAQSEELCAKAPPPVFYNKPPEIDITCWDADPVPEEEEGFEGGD", "log2 fold change": "0.05 (inactive)"}
{"target": "EXOC6 (UniProt Q8TAG9)", "log2 fold change": "0.158 (inactive)"}
{"target": "EXTL2 (UniProt Q9UBQ6)", "log2 fold change": "0.021 (inactive)"}
{"target": "DDOST (UniProt P39656)", "log2 fold change": "0.024 (inactive)"}
{"target": "DDX39A (UniProt O00148)", "log2 fold change": "0.092 (inactive)"}
{"target": "ERCC6 (UniProt Q03468)", "log2 fold change": "0.157 (inactive)"}
{"target": "DYRK1A isoform 2 (UniProt Q13627)", "log2 fold change": "-0.014 (inactive)"}
{"target": "DBR1 (UniProt Q9UK59)", "log2 fold change": "0.065 (inactive)"}
{"target": "EEF1G isoform 2 (UniProt P26641)", "sequence (P26641 whole entry, looked up)": "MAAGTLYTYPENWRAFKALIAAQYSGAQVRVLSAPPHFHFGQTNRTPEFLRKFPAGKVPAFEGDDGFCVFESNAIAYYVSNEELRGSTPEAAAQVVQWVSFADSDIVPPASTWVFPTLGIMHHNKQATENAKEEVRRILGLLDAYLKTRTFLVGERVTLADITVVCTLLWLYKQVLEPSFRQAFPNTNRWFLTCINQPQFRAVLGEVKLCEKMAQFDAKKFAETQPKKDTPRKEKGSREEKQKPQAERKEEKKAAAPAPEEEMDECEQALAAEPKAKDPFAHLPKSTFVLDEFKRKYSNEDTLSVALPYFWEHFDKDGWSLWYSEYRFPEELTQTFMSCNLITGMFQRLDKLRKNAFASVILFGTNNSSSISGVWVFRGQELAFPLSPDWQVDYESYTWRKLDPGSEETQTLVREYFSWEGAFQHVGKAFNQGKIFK", "log2 fold change": "-0.015 (inactive)"}
{"target": "DHFR (UniProt P00374)", "log2 fold change": "-0.114 (inactive)"}
{"target": "EFL1 (UniProt Q7Z2Z2)", "log2 fold change": "-0.009 (inactive)"}
{"target": "FAM114A2 (UniProt Q9NRY5)", "sequence (Q9NRY5 whole entry, looked up)": "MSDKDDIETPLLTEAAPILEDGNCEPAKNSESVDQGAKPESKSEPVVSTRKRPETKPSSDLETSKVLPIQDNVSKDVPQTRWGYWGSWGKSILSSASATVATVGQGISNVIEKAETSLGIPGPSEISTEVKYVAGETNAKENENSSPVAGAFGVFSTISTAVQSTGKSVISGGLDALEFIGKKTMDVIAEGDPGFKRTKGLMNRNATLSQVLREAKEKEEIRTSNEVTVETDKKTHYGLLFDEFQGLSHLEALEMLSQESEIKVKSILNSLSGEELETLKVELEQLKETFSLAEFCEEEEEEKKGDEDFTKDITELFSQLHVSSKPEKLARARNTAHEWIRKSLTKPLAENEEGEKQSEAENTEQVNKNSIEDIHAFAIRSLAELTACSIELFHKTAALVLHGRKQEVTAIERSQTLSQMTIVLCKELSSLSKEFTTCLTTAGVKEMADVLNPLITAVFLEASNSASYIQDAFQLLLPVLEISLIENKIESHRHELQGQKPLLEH", "log2 fold change": "-0.01 (inactive)"}
{"target": "DNAAF2 (UniProt Q9NVR5)", "log2 fold change": "0 (inactive)"}
{"target": "EXOC8 (UniProt Q8IYI6)", "log2 fold change": "0.026 (inactive)"}
{"target": "DUS3L (UniProt Q96G46)", "log2 fold change": "-0.001 (inactive)"}
{"target": "DHPS (UniProt P49366)", "sequence (P49366 whole entry, looked up)": "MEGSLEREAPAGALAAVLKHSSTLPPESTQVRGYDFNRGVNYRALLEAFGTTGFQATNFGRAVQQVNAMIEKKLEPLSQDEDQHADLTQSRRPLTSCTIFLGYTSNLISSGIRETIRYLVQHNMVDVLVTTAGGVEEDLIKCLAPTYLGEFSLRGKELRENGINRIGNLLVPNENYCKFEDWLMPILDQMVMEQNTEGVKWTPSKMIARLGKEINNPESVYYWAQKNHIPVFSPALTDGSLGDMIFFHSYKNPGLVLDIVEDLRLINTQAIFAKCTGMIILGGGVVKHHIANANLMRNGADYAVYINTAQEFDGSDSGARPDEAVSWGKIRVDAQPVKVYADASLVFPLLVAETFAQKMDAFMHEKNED", "log2 fold change": "0.008 (inactive)"}
{"target": "EDEM2 (UniProt Q9BV94)", "log2 fold change": "0.009 (inactive)"}
{"target": "DHX16 (UniProt O60231)", "log2 fold change": "-0.045 (inactive)"}
{"target": "ERCC2 (UniProt P18074)", "log2 fold change": "0.021 (inactive)"}
{"target": "DHCR24 (UniProt Q15392)", "log2 fold change": "-0.104 (inactive)"}
{"target": "DNM2 (UniProt P50570)", "log2 fold change": "-0.012 (inactive)"}
{"target": "EHBP1L1 (UniProt Q8N3D4)", "sequence (Q8N3D4 whole entry, looked up)": "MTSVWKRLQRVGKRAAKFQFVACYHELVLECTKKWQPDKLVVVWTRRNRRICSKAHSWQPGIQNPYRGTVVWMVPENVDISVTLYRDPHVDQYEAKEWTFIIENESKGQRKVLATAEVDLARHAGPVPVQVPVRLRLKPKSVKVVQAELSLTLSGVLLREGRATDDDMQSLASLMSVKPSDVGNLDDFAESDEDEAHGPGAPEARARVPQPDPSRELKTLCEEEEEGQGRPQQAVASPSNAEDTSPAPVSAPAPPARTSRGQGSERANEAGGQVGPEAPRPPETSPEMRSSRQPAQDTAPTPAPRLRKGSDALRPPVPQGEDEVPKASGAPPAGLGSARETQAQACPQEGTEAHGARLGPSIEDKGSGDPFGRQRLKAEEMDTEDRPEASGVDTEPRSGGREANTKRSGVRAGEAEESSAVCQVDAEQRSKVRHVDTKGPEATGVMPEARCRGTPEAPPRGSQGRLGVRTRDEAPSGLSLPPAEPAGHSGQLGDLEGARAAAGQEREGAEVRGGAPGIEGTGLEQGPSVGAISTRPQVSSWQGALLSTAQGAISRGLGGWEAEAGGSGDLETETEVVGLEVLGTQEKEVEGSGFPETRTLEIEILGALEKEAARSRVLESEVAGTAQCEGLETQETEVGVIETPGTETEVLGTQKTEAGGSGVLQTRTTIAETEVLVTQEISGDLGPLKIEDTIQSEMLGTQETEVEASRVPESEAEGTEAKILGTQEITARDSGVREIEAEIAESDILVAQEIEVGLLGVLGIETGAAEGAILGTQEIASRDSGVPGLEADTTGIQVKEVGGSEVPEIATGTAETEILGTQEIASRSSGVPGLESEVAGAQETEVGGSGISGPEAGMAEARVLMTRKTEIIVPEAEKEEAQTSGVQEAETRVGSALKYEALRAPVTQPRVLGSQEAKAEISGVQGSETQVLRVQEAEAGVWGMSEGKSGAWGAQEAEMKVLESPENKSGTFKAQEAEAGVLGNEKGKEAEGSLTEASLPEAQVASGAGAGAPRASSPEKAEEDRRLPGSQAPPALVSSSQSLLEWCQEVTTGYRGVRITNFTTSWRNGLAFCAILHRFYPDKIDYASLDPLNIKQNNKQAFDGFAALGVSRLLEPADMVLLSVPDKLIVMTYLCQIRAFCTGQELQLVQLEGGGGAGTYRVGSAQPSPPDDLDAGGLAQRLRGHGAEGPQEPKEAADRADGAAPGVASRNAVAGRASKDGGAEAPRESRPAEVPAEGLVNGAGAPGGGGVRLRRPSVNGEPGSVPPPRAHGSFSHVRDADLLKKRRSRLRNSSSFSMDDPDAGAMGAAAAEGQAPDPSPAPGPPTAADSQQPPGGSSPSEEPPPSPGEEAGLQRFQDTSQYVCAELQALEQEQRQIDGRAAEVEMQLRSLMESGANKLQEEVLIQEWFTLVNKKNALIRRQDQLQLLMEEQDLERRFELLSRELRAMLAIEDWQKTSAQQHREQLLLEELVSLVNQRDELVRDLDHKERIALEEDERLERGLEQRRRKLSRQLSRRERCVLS", "log2 fold change": "-0.049 (inactive)"}
{"target": "FAM118B (UniProt Q9BPY3)", "log2 fold change": "0.014 (inactive)"}
{"target": "EBNA1BP2 (UniProt Q99848)", "log2 fold change": "0.006 (inactive)"}
{"target": "CUTA isoform 2 (UniProt O60888)", "sequence (O60888 whole entry, looked up)": "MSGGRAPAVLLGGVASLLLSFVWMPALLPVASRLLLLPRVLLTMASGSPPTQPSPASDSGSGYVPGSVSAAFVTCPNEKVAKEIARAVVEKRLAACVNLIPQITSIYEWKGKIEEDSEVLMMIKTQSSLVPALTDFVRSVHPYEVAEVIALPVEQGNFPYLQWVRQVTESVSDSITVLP", "log2 fold change": "0.005 (inactive)"}
{"target": "EXOC1 (UniProt Q9NV70)", "log2 fold change": "0.052 (inactive)"}
{"target": "DFFB (UniProt O76075)", "log2 fold change": "-0.052 (inactive)"}
{"target": "ELOVL1 (UniProt Q9BW60)", "sequence (Q9BW60 whole entry, looked up)": "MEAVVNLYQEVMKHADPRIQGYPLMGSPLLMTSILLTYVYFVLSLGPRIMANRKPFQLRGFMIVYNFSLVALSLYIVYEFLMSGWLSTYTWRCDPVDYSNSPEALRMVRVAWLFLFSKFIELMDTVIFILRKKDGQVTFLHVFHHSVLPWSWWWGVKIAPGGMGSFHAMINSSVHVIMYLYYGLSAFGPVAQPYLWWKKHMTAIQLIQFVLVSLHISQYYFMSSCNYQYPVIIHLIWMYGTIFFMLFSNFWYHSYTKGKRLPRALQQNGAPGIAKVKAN", "log2 fold change": "0.016 (inactive)"}
{"target": "FAM3A (UniProt P98173)", "log2 fold change": "0.018 (inactive)"}
{"target": "DTWD2 (UniProt Q8NBA8)", "log2 fold change": "0.031 (inactive)"}
{"target": "DDB1 (UniProt Q16531)", "log2 fold change": "0.022 (inactive)"}
{"target": "E2F4 (UniProt Q16254)", "log2 fold change": "0 (inactive)"}
{"target": "DPH5 isoform 5 (UniProt Q9H2P9)", "sequence (Q9H2P9 whole entry, looked up)": "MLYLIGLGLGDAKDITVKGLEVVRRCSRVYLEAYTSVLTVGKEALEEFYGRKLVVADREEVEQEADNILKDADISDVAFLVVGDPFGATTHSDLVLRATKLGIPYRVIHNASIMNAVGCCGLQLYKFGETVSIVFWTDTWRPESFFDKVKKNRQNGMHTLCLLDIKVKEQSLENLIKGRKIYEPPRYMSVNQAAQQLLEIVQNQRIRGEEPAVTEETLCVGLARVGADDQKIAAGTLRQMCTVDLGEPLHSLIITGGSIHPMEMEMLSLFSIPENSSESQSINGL", "log2 fold change": "0.022 (inactive)"}
{"target": "CTNNB1 (UniProt P35222)", "sequence (P35222 whole entry, looked up)": "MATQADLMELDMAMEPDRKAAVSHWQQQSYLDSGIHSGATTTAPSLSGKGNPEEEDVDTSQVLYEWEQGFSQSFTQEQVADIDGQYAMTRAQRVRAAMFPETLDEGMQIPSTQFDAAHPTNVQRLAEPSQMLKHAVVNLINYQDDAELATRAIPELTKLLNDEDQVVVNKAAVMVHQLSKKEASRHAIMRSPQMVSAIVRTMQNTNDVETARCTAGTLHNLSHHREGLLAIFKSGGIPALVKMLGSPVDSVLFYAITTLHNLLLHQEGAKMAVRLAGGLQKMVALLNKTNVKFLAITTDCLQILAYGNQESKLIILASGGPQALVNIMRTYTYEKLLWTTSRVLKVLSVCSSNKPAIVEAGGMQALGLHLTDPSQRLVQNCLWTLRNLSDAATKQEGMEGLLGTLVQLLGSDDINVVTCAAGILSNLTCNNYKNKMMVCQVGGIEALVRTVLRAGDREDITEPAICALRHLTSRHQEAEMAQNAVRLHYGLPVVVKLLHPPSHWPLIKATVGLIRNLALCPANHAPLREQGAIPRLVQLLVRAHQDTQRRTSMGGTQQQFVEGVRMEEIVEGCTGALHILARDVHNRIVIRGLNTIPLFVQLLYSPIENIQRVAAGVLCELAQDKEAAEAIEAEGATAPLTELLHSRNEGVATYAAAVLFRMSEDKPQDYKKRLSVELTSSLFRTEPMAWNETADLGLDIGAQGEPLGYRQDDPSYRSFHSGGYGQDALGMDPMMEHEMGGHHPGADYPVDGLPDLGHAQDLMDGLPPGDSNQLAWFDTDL", "log2 fold change": "-0.057 (inactive)"}
{"target": "FAM50A (UniProt Q14320)", "log2 fold change": "-0.026 (inactive)"}
{"compound": "CC1=C(C2=C(C=C1)C(=O)C3=CC=CC=C3N2CCCN)C", "assay": "log2 fold change, soluble protein after heating vs DMSO (PISA); higher = thermal stabilisation; K562 cells, 10 uM, 30 min; active = over 0.2 and 3.5 SD of the protein, either way, in both replicates (recomputed)", "summary_of_the_method": "as §1"}
{"target": "CTU1 (UniProt Q7Z7A3)", "log2 fold change": "-0.021 (inactive)"}
{"target": "DNAJC1 (UniProt Q96KC8)", "log2 fold change": "0.019 (inactive)"}
{"target": "EIF4E isoform 2 (UniProt P06730)", "log2 fold change": "0.027 (inactive)"}
{"target": "DIP2A (UniProt Q14689)", "log2 fold change": "0.018 (inactive)"}
{"target": "DBN1 isoform 3 (UniProt Q16643)", "log2 fold change": "-0.091 (inactive)"}
{"target": "EXOC6 (UniProt Q8TAG9)", "log2 fold change": "0.032 (inactive)"}
{"target": "EXTL2 (UniProt Q9UBQ6)", "log2 fold change": "0.12 (inactive)"}
{"target": "DDOST (UniProt P39656)", "log2 fold change": "-0.041 (inactive)"}
{"target": "DDX39A (UniProt O00148)", "log2 fold change": "-0.28 (inactive)"}
{"target": "ERCC6 (UniProt Q03468)", "log2 fold change": "-0.041 (inactive)"}
{"target": "DYRK1A isoform 2 (UniProt Q13627)", "log2 fold change": "0.144 (inactive)"}
{"target": "DBR1 (UniProt Q9UK59)", "log2 fold change": "0.114 (inactive)"}
{"target": "EEF1G isoform 2 (UniProt P26641)", "log2 fold change": "0.017 (inactive)"}
{"target": "DHFR (UniProt P00374)", "log2 fold change": "0.2 (inactive)"}
{"target": "EFL1 (UniProt Q7Z2Z2)", "log2 fold change": "-0.058 (inactive)"}
{"target": "FAM114A2 (UniProt Q9NRY5)", "log2 fold change": "-0.059 (inactive)"}
{"target": "DNAAF2 (UniProt Q9NVR5)", "log2 fold change": "-0.013 (inactive)"}
{"target": "EXOC8 (UniProt Q8IYI6)", "log2 fold change": "-0.002 (inactive)"}
{"target": "DUS3L (UniProt Q96G46)", "log2 fold change": "-0.005 (inactive)"}
{"target": "DHPS (UniProt P49366)", "log2 fold change": "-0.027 (inactive)"}
{"target": "EDEM2 (UniProt Q9BV94)", "log2 fold change": "0.022 (inactive)"}
{"target": "DHX16 (UniProt O60231)", "log2 fold change": "0.159 (inactive)"}
{"target": "ERCC2 (UniProt P18074)", "log2 fold change": "-0.016 (inactive)"}
{"target": "DHCR24 (UniProt Q15392)", "log2 fold change": "0.212 (inactive)"}
{"target": "DNM2 (UniProt P50570)", "log2 fold change": "0.076 (inactive)"}
{"target": "EHBP1L1 (UniProt Q8N3D4)", "log2 fold change": "0.028 (inactive)"}
{"target": "FAM118B (UniProt Q9BPY3)", "log2 fold change": "0.042 (inactive)"}
{"target": "EBNA1BP2 (UniProt Q99848)", "log2 fold change": "-1.4 (active)"}
{"target": "CUTA isoform 2 (UniProt O60888)", "log2 fold change": "0.15 (inactive)"}
{"target": "EXOC1 (UniProt Q9NV70)", "log2 fold change": "0.071 (inactive)"}
{"target": "DFFB (UniProt O76075)", "log2 fold change": "0.009 (inactive)"}
{"target": "ELOVL1 (UniProt Q9BW60)", "log2 fold change": "0.099 (inactive)"}
{"target": "FAM3A (UniProt P98173)", "log2 fold change": "0.088 (inactive)"}
{"target": "DTWD2 (UniProt Q8NBA8)", "log2 fold change": "-0.004 (inactive)"}
{"target": "DDB1 (UniProt Q16531)", "log2 fold change": "-0.001 (inactive)"}
{"target": "E2F4 (UniProt Q16254)", "log2 fold change": "-0.119 (inactive)"}
{"target": "DPH5 isoform 5 (UniProt Q9H2P9)", "log2 fold change": "0.027 (inactive)"}
{"target": "CTNNB1 (UniProt P35222)", "log2 fold change": "0.003 (inactive)"}
{"target": "FAM50A (UniProt Q14320)", "log2 fold change": "0.053 (inactive)"}
